# Only a selection was taken, and hits are over-represented in it overall.
# NPR2 activator – GC-B (human) receptor activation; P20594; HEK293-GC-B cells, CNP EC30, cGMP TR-FRET; 0% at EC30 CNP, 100% saturating CNP; activation, % at 10 µM; hit rate 0.11% among 370,000; AID 1920062;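 active = activation at 10 µM reaching about 35% in either raw or pattern-adjusted values, limit read from the data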
# Target sequence (P20594 whole entry, looked up): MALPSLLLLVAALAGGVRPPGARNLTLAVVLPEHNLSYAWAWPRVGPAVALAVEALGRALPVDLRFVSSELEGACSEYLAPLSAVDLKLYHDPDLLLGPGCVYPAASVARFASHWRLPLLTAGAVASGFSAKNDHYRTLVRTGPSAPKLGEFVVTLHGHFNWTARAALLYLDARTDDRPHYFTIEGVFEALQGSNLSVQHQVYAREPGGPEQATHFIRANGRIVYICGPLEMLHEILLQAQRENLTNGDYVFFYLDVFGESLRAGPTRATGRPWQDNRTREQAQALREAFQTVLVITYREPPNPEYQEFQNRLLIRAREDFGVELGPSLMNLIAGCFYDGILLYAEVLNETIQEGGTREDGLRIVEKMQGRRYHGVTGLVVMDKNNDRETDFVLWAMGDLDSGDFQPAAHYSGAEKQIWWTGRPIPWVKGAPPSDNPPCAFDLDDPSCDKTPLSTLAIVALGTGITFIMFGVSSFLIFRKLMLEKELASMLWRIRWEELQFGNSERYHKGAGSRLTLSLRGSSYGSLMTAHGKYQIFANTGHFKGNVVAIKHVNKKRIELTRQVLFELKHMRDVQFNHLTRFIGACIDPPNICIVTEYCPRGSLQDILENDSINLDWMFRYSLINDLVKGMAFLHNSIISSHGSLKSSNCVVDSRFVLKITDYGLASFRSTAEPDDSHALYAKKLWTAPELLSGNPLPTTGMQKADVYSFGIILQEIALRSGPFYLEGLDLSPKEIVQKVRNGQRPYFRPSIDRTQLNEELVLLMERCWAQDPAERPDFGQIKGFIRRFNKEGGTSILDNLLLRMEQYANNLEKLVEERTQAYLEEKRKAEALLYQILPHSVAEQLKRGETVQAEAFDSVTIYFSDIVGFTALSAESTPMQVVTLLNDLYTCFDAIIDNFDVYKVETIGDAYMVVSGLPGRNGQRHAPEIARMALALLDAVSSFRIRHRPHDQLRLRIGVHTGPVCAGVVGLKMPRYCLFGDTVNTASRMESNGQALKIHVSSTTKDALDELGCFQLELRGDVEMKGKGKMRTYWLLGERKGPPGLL
# NPR1 activator – GC-A (human) enzyme activation; HEK293 GC-A cells, cGMP TR-FRET, EC30 ANP; 0% at EC30 ANP, 100% saturating ANP; hit rate 0.14% among 370,000; activation, % at 10 µM; in the data active = activation above about 40%
# HDAC3 inhib – blocks human histone deacetylase 3. O15379. recombinant HDAC3, fluorogenic peptide/trypsin coupled, fluorescence. inhibition, % at 8.3 µM. hit rate 0.15% among 320,000. AID 2718; in the data active = inhibition above about 26%, passing the limit was not always enough
# ALR H2O2 inh – blocks human ALR sulfhydryl oxidase activity; P55789; purified ALR, DTT oxidation, H2O2 HRP-luminol luminescence; inhibition, % (concentration not given with the values); hit rate 3.8% among 290,000; AID 485317;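 active = mean replicate inhibition above about 79%, with every replicate also reaching it, limit read from the data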
# * = called active by the depositor; ? = inconclusive; · = no result shown.
SMILES,NPR2 activator,NPR1 activator,HDAC3 inhib,ALR H2O2 inh
COc1ccccc1CCC(=O)OCC(=O)Nc1cc(C)nn1-c1ccccc1,1,-2,-1,-4
CC(=O)N1CCN(c2ccc(NCc3cccc4ccccc34)cc2)CC1,-11,6,0,99*
O=C1OCC(CO)(CO)N=C1NNc1ccccc1[N+](=O)[O-],0,-7,-6,99*
CO[C@@H]1CN(C)C(=O)c2cc(NC(=O)NC3CCCCC3)ccc2OC[C@@H](C)N(CC2CCOCC2)C[C@@H]1C,4,3,·,·
COc1ccc(S(=O)(=O)Nc2ccc(O)c3ccccc23)cc1,2,6,10,89*
Cc1c(NC(=O)CN2CCN(c3ccc([N+](=O)[O-])cc3)CC2)c(=O)n(-c2ccccc2)n1C,-2,0,0,7
OC(c1ccccc1)(c1ccccc1)C1CCN(CCCNc2cccc(OC(F)(F)F)c2)CC1,-9,-13,·,·
CN(Cc1c(C(=O)N/N=C/c2ccccc2)nnn1-c1nonc1N)c1ccccc1,-1,-1,6,0
COc1ccccc1C(=O)NC(=O)CSc1ccc(C)c(C)c1,-4,-5,5,97*
CCCCOC(=O)Nc1ccc(N2CCOCC2)cc1,3,2,16,-7
CCc1ccc(CNc2ccc3c(c2)ncn3C)cc1,3,7,·,·
COCCn1c(SCC(=O)NC(=O)NC(C)C)nc2ccccc21,-3,42*,2,-14
CCc1nnc(SCC(=O)Nc2ccccc2)nc1CC,0,1,4,0
Nc1cccc(S(=O)(=O)Nc2ccccc2)c1,1,2,13,-4
O=c1cc(-c2ccc(O)c(O)c2)oc2cc(O)c(C3OC(CO)C(O)C(O)C3O)c(O)c12 (centres undefined),-1,-6,6,99*
Cc1csc(NC(=O)CSc2nncn2C)n1,-1,2,1,-9
CCN(CC)c1ccc(CN(C(=O)c2ccco2)C2CCS(=O)(=O)C2)cc1 (centres undefined),3,-3,-3,99*
O=C(NCCCn1ccnc1)C(=O)NCC(c1ccco1)N1CCN(c2ccc(F)cc2)CC1 (centres undefined),2,1,3,98*
O=C(CSc1nc2c(sc3ccccc32)c(=O)n1CCCN1CCCC1)NCc1ccco1,6,-4,-3,98*
CCCCn1cnc2c(c(CC#N)nn2-c2ccccc2)c1=N,-1,6,·,·
COc1ccccc1NC(=O)CSc1nc2c(sc3ccccc32)c(=O)n1CCN(C)C,-5,-3,11,99*
CCOC(=S)SCC(=O)Nc1nc(-c2ccccc2)cs1,-1,6,5,99*
CCc1c(O)nc(SCC(=O)Nc2ccccc2)n(-c2ccccc2)c1=O,-1,-1,-1,99*
Cc1nn(C)cc1/C=C/C(=O)c1ccc(O)cc1,-1,0,2,99*
COc1cccc(CC(=O)Nc2ccc(N3CCOCC3)c(S(=O)(=O)Nc3ccccc3OC)c2)c1,-5,-3,·,·
SMILES,NPR2 activator,NPR1 activator,HDAC3 inhib,ALR H2O2 inh
COc1cccc(NC(=S)NCCN2CCOCC2)c1,-1,0,-2,-7
Cn1c(SCC(=O)NCCc2ccccc2)ncc(C(=O)Nc2ccc(F)cc2)c1=O,-3,11,2,0
Nc1ccc(NS(=O)(=O)c2ccccc2)cc1,0,3,·,100*
CC(C)CN(CC(C)C)C(=O)CCCC(=O)N(CC(C)C)CC(C)C,2,0,3,·
CC(C)CC(COCc1ccc(C(F)(F)F)cc1)N1CCN(C(=O)c2ccc(C(F)(F)F)cc2)CCC1=O (centres undefined),0,-4,39*,-3
Cc1oc2cc3oc(=O)c(CCC(=O)N4C[C@H]5C[C@@H](C4)c4cccc(=O)n4C5)c(C)c3cc2c1C,3,7,-2,-5
CC1(C)CC(=O)C(Sc2nnc(-c3ccc(NS(C)(=O)=O)cc3)n2Cc2ccco2)C(=O)C1,2,2,-1,92*
O=c1c(O[C@@H]2O[C@H](CO)[C@@H](O)[C@H](O)[C@H]2O)c(-c2ccc(O)cc2)oc2cc(O)cc(O)c12,·,·,7,94*
COc1ccccc1NC(=O)CCSc1nc(C)cs1,-1,-5,0,-4
Cc1csc(NC(=O)CSc2nc(C)cs2)n1,-9,0,-3,-68
CCC(C)Nc1ccc(NC(C)CC)cc1 (centres undefined),·,·,-2,99*
COc1ccc(NC(=O)COC(=O)Cn2nnc3ccccc32)cc1,-1,0,-12,-5
COc1cc(/C=N/n2c(C3CCCCC3)n[nH]c2=S)cc(OC)c1O,-9,-1,-3,99*
CC(Oc1cccc(Cl)c1)C(=O)N(C)CC(=O)Nc1ccc(N2CCOCC2)cc1 (centres undefined),2,-1,?,93*
COc1cccc(-n2c(SCC(=O)Nc3nc4ccccc4s3)nc3ccccc3c2=O)c1,-3,-7,·,·

# Source: PubChem (several laboratories)
